Shown are actives, neighbours in structure and some others; about 2.3% of the full set was active somewhere.
Nrf2 activator: activates Nrf2 signaling | AREc32 ARE-luciferase reporter (MCF7-derived line), luminescence, 24 h | Potency, µM (titrated, usually from 46.1 µM), without a hit: at the highest dose activation, usual class: activators | 0.31% of 410,000 active | AID 624171; note: potency is the fitted concentration of half-maximal effect; % of control where 0% means no effect; nearly all actives have a fitted effect of over 65% in size
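Quantitative high-throughput format: AREc32 reporter cells, 1000 per well, received compound by pin transfer and were incubated 24 hr at 37 deg C, 5% CO2, before Steady-Glo luminescence detection.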
Giardia kill: kills Giardia lamblia. Giardia lamblia trophozoite viability. activity change, % at 7.66 µM, hits read low. 0.15% of 340,000 active; in the data active = activity change below about -80%; inconclusive = between about -30% and that limit;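 note: parasites exposed to compound for two days anaerobically before the ATP read; % is set by controls: 0 for no effect and ±100 for the full control effect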
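ATP-content bioluminescence gauges trophozoite survival. Cells (100/well) receive compound and incubate anaerobically for 48 hrs at 37 deg C; detection reagent follows for 15-30 min at room temperature.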
IDH1 R132H inh: inhibitors of human mutant IDH1 R132H; Potency, µM (top dose mostly 76.6 µM), for inactives: top-dose activity change, negative = inhibition, usual class: inhibitors; 0.093% of 390,000 active; AID 602179; IDH1-R132H enzyme, NADPH consumption, diaphorase/resazurin fluorescence; note: potency is the fitted concentration of half-maximal effect; % is set by controls: 0 for no effect and ±100 for the full control effect; nearly all actives have a fitted effect of over 65% in size
Target sequence (O75874 whole entry R132H, stated change not applied): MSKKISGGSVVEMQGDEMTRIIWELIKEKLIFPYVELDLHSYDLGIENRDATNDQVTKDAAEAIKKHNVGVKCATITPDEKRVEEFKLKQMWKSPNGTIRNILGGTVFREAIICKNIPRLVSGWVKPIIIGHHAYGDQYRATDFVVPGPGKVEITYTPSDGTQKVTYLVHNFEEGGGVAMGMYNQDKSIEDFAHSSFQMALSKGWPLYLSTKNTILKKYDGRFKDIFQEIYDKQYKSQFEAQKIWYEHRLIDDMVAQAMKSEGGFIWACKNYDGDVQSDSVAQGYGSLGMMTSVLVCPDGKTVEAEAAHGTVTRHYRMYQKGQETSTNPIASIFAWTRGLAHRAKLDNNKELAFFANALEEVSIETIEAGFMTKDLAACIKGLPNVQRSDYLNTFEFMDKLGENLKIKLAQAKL
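IDH1-R132H (0.5 ug/mL) preincubated 30 min with compound, then NADPH (0.016 mM) and alpha-KG (2 mM) added; 80 min at RT, pH 7.5. Remaining NADPH coupled via diaphorase/resazurin to fluorescence (540/590 nm); concentration-response curves normalized to no-enzyme control.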
Nrf2 block: Nrf2 pathway inhibition | A549 ARE-Fluc reporter, luciferase luminescence, 18-24 h | Potency, µM (highest dose often 46 µM), for inactives: at the highest dose activity change, negative = inhibition, hits mostly inhibitors | 2.1% of 360,000 active | AID 504444; note: potency is the fitted concentration of half-maximal effect; % is set by controls: 0 for no effect and ±100 for the full control effect; nearly all actives have a fitted effect of over 60% in size
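A549 ARE_Fluc cells (5000/well, 5% FBS OPTI-MEM) pre-incubated 2 h, then treated with compounds 18-24 h at 37C/5% CO2 in concentration-response. CellTiter-Fluor viability read first; BugLite luciferase luminescence after 15 min at room temperature gives Nrf2 activity.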
A549 viability: counter-screen for Nrf2 inhibitors: cytotoxicity in A549 cells; A549 ARE-Fluc cells, CellTiter-Fluor viability, 18-24 h; Potency, µM (top dose mostly 46 µM), for inactives: at the top dose activity change, negative = cytotoxicity, most hits filed as inhibitors; 0.16% of 390,000 active; AID 504648; note: potency is the fitted concentration of half-maximal effect; % is set by controls: 0 for no effect and ±100 for the full control effect
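A549 ARE_Fluc cells in 5% FBS OPTI-MEM were exposed to compounds in concentration-response for 18-24 h at 37 deg C. Viability was read by CellTiter-Fluor fluorescence (Ex 405/Em 525) after 30 min, before the luciferase read.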
Apoferritin bind: binds horse apoferritin like a general anesthetic; apoferritin/1-aminoanthracene competitive binding, fluorescence; Potency, µM (titrated, usually from 77.5 µM), for inactives: top-dose activity change, negative = displacement, usual class: inhibitors; 0.074% of 350,000 active; AID 485281; note: potency is the fitted concentration of half-maximal effect; % is set by controls: 0 for no effect and ±100 for the full control effect; nearly all actives have a fitted effect of over 20% in size
Target sequence (P02791 2-175 limits assumed): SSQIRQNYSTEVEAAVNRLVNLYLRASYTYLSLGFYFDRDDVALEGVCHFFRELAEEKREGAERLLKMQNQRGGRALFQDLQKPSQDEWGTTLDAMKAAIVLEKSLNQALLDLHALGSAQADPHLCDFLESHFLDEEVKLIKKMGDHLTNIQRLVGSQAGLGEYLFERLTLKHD
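Horse-spleen apoferritin (10 uM) in 50% saturated 1-aminoanthracene in PBS was incubated 10 min at room temperature with compound. Fluorescence (ex 380, em 535 nm) was normalized to free and bound 1-AMA, with concentration-response fitted by a four-parameter Hill equation.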
IDH1 autofl: interferes with resorufin fluorescence in IDH1 counter-screen; inhibition of signal, % at 51.2 µM; Resorufin detection reagent fluorescence interference, cell-free; 750 tested, under 10 active; AID 623980; shares compounds with IDH1 R132H inh;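 note: 0% = wells with normal resorufin and full inhibition = wells lacking resorufin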
IDH1 WT: inhibits human wild-type IDH1, mutant selectivity check. WT IDH1 enzyme, NADPH diaphorase/resazurin fluorescence. shares compounds with IDH1 R132H inh. AID 623995. 9% of 750 active. Potency, µM (series often up to 115 µM), without a hit: at the top dose activity change, negative = inhibition, most hits filed as inhibitors;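 note: potency is the fitted concentration of half-maximal effect; 0% = full WT IDH1 enzyme control and full inhibition = no enzyme wells; nearly all actives have a fitted effect of over 55% in size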
Target sequence (O75874 whole entry, looked up): as the sequence (O75874 whole entry R132H, stated change not applied) above, with H132R counted along it
IDH1 R132H conf: mutant IDH1 (human) inhibition, confirmed; IDH1 R132H enzyme, NADPH diaphorase/resazurin fluorescence; AID 624002; Potency, µM (top dose mostly 76.6 µM), for the others: top-dose activity change, negative = inhibition, usual class: inhibitors; shares compounds with IDH1 R132H inh; 83% of 750 active; note: potency is the fitted concentration of half-maximal effect; nearly all actives have a fitted effect of over 50% in size
* hit, by the source's call; i = inactive; u = inconclusive; x = no result given; [ ] = remark or other dose. Unless noted, calls come from the whole dose curve; as a rule, active = well fitted curve in the direction sought with a large enough effect; inconclusive = small, poorly fitted or top-dose-only effect, or another doubt; inactive = no such curve, though single readings can be large; an effect the other way counts as inactive or inconclusive.

SMILES	Nrf2 activator	Giardia kill	IDH1 R132H inh	Nrf2 block	A549 viability	Apoferritin bind	IDH1 autofl	IDH1 WT	IDH1 R132H conf
COc1ccc(CCC(=O)NCCc2csc(-c3cccc(F)c3)n2)cc1	5.5%	x	12.6%	x	2.6%	-12.5%	x	x	x
CC[C@@H](CCC=C(C)C)C(=O)N(Cc1ccccc1)c1ccccc1	-0.2%	-17.7	u	9.9%	4.6%	x	-0.2	u	15.8µM*
CCCC(NC(=O)CCc1c(C)c2cc3c4c(oc3c(C)c2oc1=O)CCCC4)C(=O)O (stereo unspecified)	-0.8%	5.4	41.4µM*	u	11.3%	-0.5%	0.0	-9.1%	28.2µM*
CCOc1ccccc1N(C(=O)c1snc(C(N)=O)c1N)C(C(=O)NC1CCCC1)c1ccco1 (stereo unspecified)	3.7%	0.5	u	0.0%	u	-12.2%	3.2	1.5%	39.8µM*
CC(=O)N1c2ccc(Cl)cc2C2C=CCC2C1c1cccc2ccccc12 (stereo unspecified)	-0.6%	13.6	14.7µM*	u	-27.9%	-11.6%	10.6	39.8µM*	6.31µM*
O=C1c2[nH]nc(-c3ccccc3O)c2C(c2cccc(Cl)c2)N1CC1CCCO1 (stereo unspecified)	8.2%	1.6	u	5.9%	-1.5%	-14.4%	9.6	0.4%	39.8µM*
CC(C)(C)c1c(Cl)c(O)c(-c2ccccc2)c(=O)n1-c1ccccc1	0.5%	17.0	46.5µM*	8.9%	1.7%	-5.7%	-3.0	u	u
Cc1cc(C#N)c(C)c(SCc2[nH]nc3c2C(c2ccccc2)C(C#N)=C(N)O3)n1 (stereo unspecified)	3.8%	-0.3	u	5.9%	-3.5%	-5.5%	2.6	u	35.5µM*
O=c1c2ccccc2nc2n1CCC2	-0.2%	7.0	16.5µM*	10.0%	-1.4%	-4.5%	-0.5	u	2.6%
Cc1cc(C)c(C#N)c(SCc2[nH]nc3c2C(c2ccc(F)cc2)C(C#N)=C(N)O3)n1 (stereo unspecified)	0.1%	9.6	u	4.7%	-8.2%	3.2%	6.8	u	31.6µM*
CCOc1ccc(CNC(=O)CCn2c(=O)c3cccn3c3cccnc32)cc1	2.3%	x	-13.1%	-1.7%	9.3%	0.1%	x	x	x
CC(C)C[C@@H](CN1CCC[C@@H]1CN1C(=O)C(=O)NC[C@@H]1Cc1ccccc1)N1C[C@H](Cc2ccc(O)cc2)N(CC2CCCCCC2)C(=O)C1=O	-1.2%	4.1	28.2µM*	-29.7%	-14.3%	x	-5.6	0.1%	11.2µM*
O=C(NCc1ccco1)c1ccc2c(c1)N(Cc1ccc(Cl)cc1)C(=O)c1ccccc1S2=O (stereo unspecified)	5.3%	x	12.8%	-28.3%	-10.9%	-9.6%	x	x	x
O=C(NCCCN1CCCCCC1)C(c1ccccc1)C1CCCCC1 (stereo unspecified)	x	x	x	x	x	-10.2%	x	x	x
COc1ccc(N(C(=O)c2snc(C(N)=O)c2N)C(C(=O)NC2CCCC2)c2ccc(F)cc2)c(OC)c1 (stereo unspecified)	2.5%	5.0	u	-0.7%	-0.4%	-15.3%	-2.4	-6.9%	u
CS(=O)(=O)c1ccc(C(=O)OCc2nnc(-c3ccccc3)o2)cc1[N+](=O)[O-]	0.7%	5.2	u	u	u	-15.1%	-3.9	9.0%	25.1µM*
CCn1c2ccccc2c2c3ncc4cccn4c3ccc21	12.6µM*	-16.7	u	u	13.4%	-4.4%	6.6	44.7µM*	14.1µM*
CCN1CC=C2C(C#N)=C(N)C(C#N)(C#N)C(c3cc(Cl)ccc3Cl)C2C1 (stereo unspecified)	2.6%	-6.7	u	-20.7%	-17.8%	82.7%	3.4	6.2%	-17.3%
COc1ccc(N(C(=O)/C=C/C(=O)Nc2cc(C)on2)C(C(=O)NC2CCCC2)c2ccccc2C)cc1 (stereo unspecified)	29.2%	2.1	u	u	u	-9.2%	-11.5	6.1%	35.5µM*
C[C@H]1CN([C@@H](C)CO)C(=O)c2cccc(NC(=O)Nc3ccc(C(F)(F)F)cc3)c2O[C@@H]1CN(C)S(=O)(=O)c1ccccc1	-3.2%	1.9	u	u	u	x	1.6	-13.8%	u
CC1(C)C=Cc2c(c3c(c4c(=O)c(-c5ccc(O)cc5)coc24)OC(C)(C)CC3)O1	0.6%	4.5	39.8µM*	u	-12.7%	u	9.3	-14.0%	25.1µM*
O=C(CCC1N=C2c3ccccc3N=C(SCc3ccccc3Cl)N2C1=O)NCCc1ccccc1 (stereo unspecified)	-0.6%	x	10.1%	11.4%[9.27 µM]	6.6%	u	x	x	x
Cc1ccccc1C(C(=O)NCc1ccco1)N(CC1CCCO1)C(=O)Cn1nnc2ccccc21 (stereo unspecified)	4.0%	15.5	u	x	5.9%	u	-0.8	0.9%	39.8µM*
COc1ccc(C2c3c(-c4cc(Cl)c(C)cc4O)n[nH]c3C(=O)N2Cc2cccnc2)cc1OC (stereo unspecified)	0.6%	11.8	u	20.5%	7.8%	4.1%	7.8	5.2%	28.2µM*
O=C1NC[C@H](Cc2ccccc2)N(C[C@H]2CCCN2C[C@H](Cc2ccc(O)cc2)N2C[C@H](Cc3ccc(O)cc3)N(CC3CCCCCC3)C(=O)C2=O)C1=O	4.7%	-1.3	u	-3.1%	4.9%	x	2.6	4.8%	15.8µM*
SMILES	Nrf2 activator	Giardia kill	IDH1 R132H inh	Nrf2 block	A549 viability	Apoferritin bind	IDH1 autofl	IDH1 WT	IDH1 R132H conf
O=C(NC1CCCCC1)C(c1ccccc1F)N(Cc1ccco1)C(=O)Cn1nnc2ccccc21 (stereo unspecified)	-0.7%	-6.9	u	-14.7%	-14.0%	u	0.5	9.1%	11.2µM*
COc1cccc(-c2csc(N3CCN(C(=S)Nc4ccccc4)CC3)n2)c1	3.8%	-2.7	-1.8%	-20.0%	-4.6%	-6.3%	x	x	x
CC(=O)C1=C(c2cccc([N+](=O)[O-])c2)N(C(C)=O)n2c(C)nnc2S1	12.3%	-7.4	20.7µM*	-29.7%	-19.2%	-22.9%	-8.8	i	3.16µM*
CCOc1ccc(NC(=O)c2ccc(NC(=O)c3ccc(CN4CCOCC4)cc3)cc2)cc1	-1.2%	38.3	6.0%	-25.3%	1.6%	-2.6%	x	x	x
CC(C)C[C@H](NC(=O)[C@H](CC(C)C)NC(=O)[C@H](Cc1ccc(O)cc1)NC(=O)CNC(=O)[C@H](C)NC(=O)[C@H](CO)NC(=O)[C@H](CC(N)=O)NC(=O)[C@H](CC(C)C)NC(=O)[C@@H](NC(=O)[C@H](Cc1c[nH]c2ccccc12)NC(=O)CN)[C@@H](C)O)C(=O)NCC(=O)N1CCC[C@H]1C(=O)N1CCC[C@H]1C(=O)N1CCC[C@H]1C(=O)NCC(=O)N[C@@H](Cc1ccccc1)C(=O)N[C@@H](CO)C(=O)N1CCC[C@H]1C(=O)N[C@@H](Cc1ccccc1)C(=O)N[C@@H](CCCNC(=N)N)C(N)=O	x	x	x	x	x	-12.4%	x	x	x
NC(=O)CN1C(=O)/C(=c2\sc3nc(=O)c(Cc4ccccc4)nn3c2=O)c2ccccc21	0.1%	6.1	u	-13.3%	-6.3%	-12.6%	2.3	39.7%	-6.1%

Screening results: PubChem, National Center for Advancing Translational Sciences (NCATS)
